Measurements reported in PubChem BioAssay (NCI).
About 83,000 compounds went through this panel and 20% of them were active in at least one assay; those are over-represented in the sample as a whole.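 Results are percent growth after 48 hours of single-concentration exposure. 100 means growth as in untreated cells, lower positive values show inhibition; negative values down to -100 show cell death.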 Values without a mark were called inactive. The source made the active and inactive calls. Rule for the calls: active = growth percent below 10; inactive = the rest.

Tests used:
Test in all cases: NCI-60 one-dose screen, 48 h (100 = growth as untreated, 0 = no growth, -100 = all killed)
Settings in all cases: 10 µM unless noted
DU-145 prostate = test system: DU-145 prostate
K-562 leukemia = test system: K-562 leukemia
MALME-3M melanoma = test system: MALME-3M melanoma
MDA-MB-231 breast = test system: MDA-MB-231 breast
SF-268 CNS = test system: SF-268 CNS
SF-295 CNS = test system: SF-295 CNS
SF-539 CNS = test system: SF-539 CNS
UACC-257 melanoma = test system: UACC-257 melanoma

| Structure (SMILES) | growth (DU-145 prostate) | growth (K-562 leukemia) | growth (MALME-3M melanoma) | growth (MDA-MB-231 breast) | growth (SF-268 CNS) | growth (SF-295 CNS) | growth (SF-539 CNS) | growth (UACC-257 melanoma) |
| --- | --- | --- | --- | --- | --- | --- | --- | --- |
| O=C(O)c1ccc(-n2cc(CNc3cccc(Cl)c3)c(-c3ccc(F)cc3)n2)cc1 | 102% | 76.4% | 82.8% | 91.7% | 109% | 87.6% | 96.1% | 96.8% |
| COc1c(N2CC3CCCNC3C2)c(F)cc2c(=O)c(C(=O)N/N=C/c3ccccc3)cn(C3CC3)c12 (stereo unspecified) | 104% | 54.1% | 94.1% | 94.9% | 85.2% | 104% | 83.7% | 106% |
| c1ccc(C(c2nc3ncncc3[nH]2)N2CSc3nc4ncncc4n3C2)cc1 (stereo unspecified) | 34.1% | 24.8% | 58.5% | 49.7% | 66.8% | 39.6% | 49.5% | 76% |
| CN1CCN(Cc2ccc(NC(=O)c3cncc(C#Cc4cnc5ccc(OCC6(C)COC6)nn45)c3)cc2C(F)(F)F)CC1 | -85.3% (active) | 4.99% (active) | -79.8% (active) | -74.1% (active) | -62.2% (active) | -97.1% (active) | -88.6% (active) | -70.6% (active) |
| C=CCn1c(SCC(=O)Nc2ccc(C(=O)/C=C/c3ccc(Cl)cc3)cc2)nnc1-c1c[nH]c2ccccc12 | 90.6% | 50.7% | 83% | 81.5% | 64% | 46% | 75.8% | 99.6% |
| CCCCCc1ccc(S(=O)(=O)Nc2cccc(-c3csc(NC(=O)CN4CCN(C)CC4)n3)c2)cc1 | 82.4% | 7.06% (active) | 45.7% | 74.2% | 78.4% | 104% | 82.9% | 93% |
| CCOC(=O)C1=NNC(c2ccc(Cl)cc2)C1C(=O)N1C(=S)NC(=O)C1CC(C)C (stereo unspecified) | 107% | 98.4% | 104% | 86.2% | 98.3% | 106% | 104% | 116% |
| CC(Nc1c(C#N)cnc2ccc(-c3cnc(N)nc3)cc12)c1ccccc1 (stereo unspecified) | 17.3% | 22.5% | 0.078% (active) | 19.1% | 13.4% | -17% (active) | 2.6% (active) | 34.1% |
| COc1cc2oc(-c3cccc(NC(=O)c4cc(N)ccc4Cl)c3)cc(=O)c2c(OC)c1OC | 99.7% | 83.7% | 100% | 87.8% | 98.2% | 91.4% | 94.8% | 127% |
| CCc1ccc(SC2c3ccc(N(CC)CC)cc3Oc3nc(N)c(C#N)c(N)c32)cc1 (stereo unspecified) | -86.3% (active) | 1.74% (active) | -40.8% (active) | -83.8% (active) | -24.3% (active) | -76.2% (active) | -94.1% (active) | 6.57% (active) |
| COc1c(N2CC3CCCNC3C2)c(F)cc2c(=O)c(C(=O)N/N=C/c3ccc(N(C)C)cc3)cn(C3CC3)c12 (stereo unspecified) | 73.6% | -10% (active) | 92.9% | 69.1% | 85.5% | 95% | -8.68% (active) | 106% |
| CS(=O)(=O)Nc1cc(-c2ccc3ncc(C#N)c(N[C@H](CO)c4ccccc4)c3c2)cnc1Cl | 62.4% | 41.4% | 29.8% | 43% | 28.4% | 57% | 43.7% | 59.7% |
| COc1cc(/C=C2\C(=O)Nc3ccccc32)ccc1OCc1ccc(Cl)cc1 | 98.7% | 98.5% | 95.5% | 99% | 98.6% | 103% | 98% | 125% |
| Nc1ncc(-c2ccc3ncnc(N4CCc5cc(F)c(F)cc54)c3c2)cn1 | 26% | 48.7% | 17.4% | 26.9% | 29.5% | 20.7% | 18.9% | 45% |
| O=C(NNc1nc2cc(F)ccc2n2c(CN3CCC(O)C3)ccc12)c1cnccn1 (stereo unspecified) | 24% | 11.8% | 12.1% | 34.2% | 22.6% | 4.11% (active) | 10.1% | 7.04% (active) |
| N#Cc1cccc(CN2CCC3=C(C2)C(=O)N(Cc2ccc(Cl)cc2)C2=NCCCN23)c1 | 31.2% | 22.5% | 46.7% | 32.6% | 37.1% | 7.29% (active) | 40.5% | 13.8% |

| Structure (SMILES) | growth (DU-145 prostate) | growth (K-562 leukemia) | growth (MALME-3M melanoma) | growth (MDA-MB-231 breast) | growth (SF-268 CNS) | growth (SF-295 CNS) | growth (SF-539 CNS) | growth (UACC-257 melanoma) |
| --- | --- | --- | --- | --- | --- | --- | --- | --- |
| COc1cc(C2N=C(NNc3ccccc3)NC(C)=C2C(C)=O)ccc1O (stereo unspecified) | 108% | 66.8% | 106% | 76.8% | 86.3% | 101% | 98.7% | 110% |
| CCn1c(SCC(=O)Nc2cccc(C(=O)/C=C/c3ccc(C)cc3)c2)nc2ccccc2c1=O | 77.2% | 55.4% | 103% | 92.1% | 87.2% | 104% | 86.5% | 105% |
| COc1ccc(Oc2ccc(/C=N/NC(=O)CSc3nc4ccccc4c(=O)n3-c3ccc(Cl)cc3)cc2)cc1 | 49.2% | 58.4% | 63.9% | 46.7% | 57.9% | 67.7% | 32.2% | 94.7% |
| COc1ccc(NC(=O)Nc2ccc3c(ccn3C(=O)c3cccc(F)c3)c2)cc1 | 84.5% | 86.1% | 34.2% | 78.6% | 85.3% | 90.4% | 52% | 84.2% |
| CNC(=O)c1c(NC(=O)c2ccccc2C(F)(F)F)sc2c1CCC(=O)C2 | 99.9% | 12.9% | 54% | 26.5% | 33.2% | 82.2% | 14.5% | 72.4% |
| COc1cc(/C=C2\C(=O)Nc3ccccc32)ccc1OCc1ccc(F)cc1 | 106% | 104% | 99.8% | 100% | 105% | 102% | 102% | 118% |
| N#Cc1cnc2ccc(-c3cnc(N)nc3)cc2c1N1CCc2cc(F)c(Cl)cc21 | 13.3% | 12% | -11.6% (active) | 14.9% | 5.13% (active) | -8.96% (active) | -12.5% (active) | 8.92% (active) |
| COc1cc(Cn2cc3c(c2)-c2onc(CN4CCOCC4)c2CC3)cc(OC)c1OC | 113% | 72.5% | 91.8% | 82.6% | 99.7% | 93% | 99.2% | 101% |
| O=C(CSc1nc2ccccc2c(=O)n1-c1ccc(Cl)cc1)N/N=C/c1ccc(N2CCCCC2)cc1 | 29.1% | 73.6% | 64.2% | 72% | 34.7% | 76.4% | 41.3% | 97.1% |
| O=C(NCCN1CCCC1)c1ccc(-c2nc3ccc4[nH]ncc4c3c3c2CCCC3)cc1 | 6.08% (active) | 0.479% (active) | -2.3% (active) | -2.53% (active) | -11.3% (active) | 3.28% (active) | -63.2% (active) | 23.8% |
| COc1c(N2CC3CCCNC3C2)c(F)cc2c(=O)c(C(=O)N/N=C/c3ccc(Br)cc3)cn(C3CC3)c12 (stereo unspecified) | 85.5% | -18.5% (active) | 82.8% | 56.1% | 82.4% | 101% | 72.7% | 100% |
| COc1cc(/C=N/NC(=O)c2cn(C3CC3)c3c(OC)c(N4CC5CCCNC5C4)c(F)cc3c2=O)ccc1O (stereo unspecified) | 46.5% | -25.5% (active) | 89.2% | -27.4% (active) | 82.1% | 100% | -9.11% (active) | 104% |
| CS(=O)(=O)Nc1cc(-c2ccc3ncc(C#N)c(NCc4cccc(F)c4)c3c2)cnc1Cl | 17.8% | 14.1% | -35.7% (active) | 0.274% (active) | 3.62% (active) | -21.9% (active) | -26.4% (active) | 1.5% (active) |
| c1ccc(C(c2nc3ncncc3[nH]2)N2CSc3nc4ccccc4n3C2)cc1 (stereo unspecified) | 110% | 96.5% | 81.1% | 98.9% | 98.1% | 101% | 95.3% | 104% |
| NC(N)=Nc1ccc(Oc2cccc(NC(N)=Nc3ccc(Br)c(C(F)(F)F)c3)c2)cc1 | 72.6% | 29.3% | 67.5% | 61.4% | 18.8% | 40.5% | 39.8% | 54.8% |
| COC(=O)C[Se]C(=O)Cc1c(C)n(C(=O)c2ccc(Cl)cc2)c2ccc(OC)cc12 | 25.6% | 54% | 46.5% | 30.9% | 40.7% | 9.86% (active) | 39.9% | 65.2% |
